Source: PubChem BioAssay AID995 (National Center for Advancing Translational Sciences (NCATS), 2007)
The whole screen tested about 72,000 compounds, of which about 710 (0.99%) were called active. About 7% were inconclusive and are not listed. The full list was thinned out, with actives kept by preference. Values without a mark were called inactive. Calls follow the shape of the dose curve; as a rule, active = well fitted inhibition curve with a large enough effect; inconclusive = small, poorly fitted or top-dose-only effect; inactive = no such curve, though single readings can be large or run the other way.

assay: qHTS Assay for Inhibitors of the ERK Signaling Pathway using a Homogeneous Screening Assay; conditions: HEK293-V1b, vasopressin-stimulated pERK AlphaScreen; series mostly up to 57.5 µM; activity, negative = inhibition: at the top concentration; also: nearly all actives have a fitted effect of over 55% in size
Excerpt: qHTS Assay for Inhibitors of the ERK Signaling Pathway using a Homogeneous Screening Assay; also: nearly all actives have a fitted effect of over 55% in size
NIH Chemical Genomics Center [NCGC]
NIH Molecular Libraries Screening Centers Network [MLSCN]
Assay Submitter (PI): Dr. Wei Zheng, NCGC/NIH
The Ras/extracellular-signal-regulated kinase (ERK) mitogen activated protein (MAP) kinase signaling pathway (ERK1/2 cascade) plays is a key role in transmitting signals from the cell surface to the nucleus (Nishida and Gotoh 1993; Chang and Karin, 2001). The cascade is initiated by the small G-protein Ras, which recruits Raf […], where activation occurs. Alternatively, this pathway can be activated by elevating intracellular cAMP.
Activation of the ERK pathway is essential in increased cell division and cell survival. Sustained and constitutive activation of the ERK pathway, however, has been linked to uncontrolled cell proliferation, increased cell survival, and tumor progression. Thus, the ERK has been as an attractive target for cancer chemotherapy in the past few years (Sebolt-Leopold and Herrera, 2004). Given its physiological and pathological importance, assessment of ERK phosphorylation has been broadly performed in both basic research and drug discovery. Most assays for the measurement of ERK phosphorylation use the antibody-based detection methods, such as western blot and ELISA. These assays require multiple reagent additions with cell wash steps and are not suitable for high throughout screening.
The current cell-based ERK phosphorylation assay was performed using AlphaScreen platform. AlphaScreen is a two bead-based proximity-dependent chemical energy transfer luminescent assay platform. The assay reagents (ERK SureFire(TM) kit) were supplied from TGR BioSciences (Australia). In the presence of specific antibodies, phosphorylated ERK will bring "donor" and "acceptor" beads to a proximity range (<200 nm), and subsequently lead a chemical luminescent reaction upon exciting donor beads with 680 nm laser. To exclude the assay-related false positives, we used a biotinylated rabbit IgG to perform counter-screen. The biotinylated antibody mimics the phosphorylated ERK1/2 for bringing streptavidin coated beads and protein-A coated beads to a proximity range for the AlphaScreen detection.
NCGC Assay Protocol Summary:
HEK293 cells stably expressing type-1 vasopressin receptor (V1b) were maintained in DMEM medium (Invitrogen, Carlsbad, CA) at 37C under a humidified atmosphere containing 5% CO2 and 95% air. The medium contained 10% FBS, 2 mM L-glutamine, non-essential amino acid, pyruvate and 50 U/ml penicillin and 50 ug/ml streptomycin (Invitrogen). The aliquots of frozen cells were stored at -135C and used for the compound screening. All compounds were screened as titrations from 0.6 nM to 46 uM final concentration. Vasopressin was used to stimulate the ERK phosphorylation pathway. The ERK phosphorylation in cells was determined using an AlphaScreen assay kit provided by PerkinElmer. Data were normalized to the controls for basal activity (DMSO only) and 100% activation (25 nM vasopressin). AC50 values were determined from concentration-response data modeled with the standard Hill equation.
(1) Seed 4 ul/well of resuspended frozen HEK293 cells containing 2000 cells in white 1536-well plates for overnight with 1% FBS at 37C under a humidified atmosphere containing 5% CO2 and 95% air.
(2) Add 23 nL compounds in DMSO solution. The final titration was 0.6 nM to 46 uM.
(3) Incubate at 37C for 30 min.
(4) Dispense 0.5uL vasopressin (25 nM in final)
(5) Incubate at 37C for 5 min.
(6) Dispense 0.5uL of 1:2 diluted 5x lysis buffer.
(7) Incubate at 37C for 10 min.
(8) Dispense 1.5uL of mixture of activation buffer and reaction buffer with AlphaScreen beads (streptavidin donor beads and protein-A acceptor beads, 10 ng/well for each).
(9) Incubate at room temperature for 5 hr.
(10) Detect the assay plate in an EnVision plate reader (PerkinElmer) using the AlphaScreen detection mode.
[…]
% is scaled to controls: 0 for no effect and ±100 for the full control effect; potency is read from the fitted curve at half-maximal effect.

Row | Structure (SMILES) | activity, negative = inhibition | Potency
1 | CC(=O)Oc1c2c(c3c(c1CC=C(C)C)O[C@@]14C(=CC5CC1C(C)(C)OC4(C/C=C(\C)C(=O)O)C5=O)C3=O)OC(C)(CCC=C(C)C)C=C2 (stereo partly specified) | -10.8% | 
2 | Nc1nc2nc(Cl)[nH]c2c(=O)[nH]1 | 19.7% | 
3 | COc1ccccc1N1CCN(C[C@@H]2CN3C(=O)N(C)c4ccccc4C3=N2)CC1 | -15.9% | 
4 | O=C(Nc1c[nH]c(=O)[nH]c1=O)Oc1ccccc1 | -1.65% [at 11.5 µM] | 
5 | O=C(CN1CCN(C2CCCCC2)CC1)Nc1ccccc1N1CCCCC1 |  | 25.1 µM (active)
6 | CCCn1c(-c2ccc(F)cc2)nc2c(NCC3CCCN3CC)nc(C)nc21 (stereo unspecified) | -24.4% | 
7 | CC(=O)c1cccc(NC(=O)c2ccncc2)c1 | 12.2% | 
8 | CC1(C)OC(C(O)(c2ccccc2)c2ccccc2)C(C(O)(c2ccccc2)c2ccccc2)O1 (stereo unspecified) | 31.6% [at 11.5 µM] | 
9 | COc1ccc(OC)c(NC(=O)CSc2nc3cccnc3n2C)c1 |  | 20 µM (active)
10 | N#Cc1ccccc1-c1ccc2ncnc(NCc3cccnc3)c2c1 | -12.3% | 
11 | C[C@@H](N)[C@@H](C)Cc1ccccc1 | -2.1% [at 11.5 µM] | 
12 | O=C(Nc1ccccc1)N[C@H]1C[C@H](C(=O)O)Nc2cc(Cl)cc(Cl)c21 | -10.9% | 
13 | COC1[C@H](OC(N)=O)C(O)[C@H](Oc2ccc3c(O)c(NC(=O)c4ccc(O)c(CC=C(C)C)c4)c(=O)oc3c2C)OC1(C)C (stereo partly specified) | 14.4% | 
14 | Cc1c(O)cc(O)c2c(=O)c(-c3ccc(O)cc3)coc12 | 10.2% | 
15 | CC1(C)OC2CC(=O)OC[C@@]23C1CC(=O)[C@]1(C)C3CC[C@@]2(C)C(c3ccoc3)OC(=O)C3O[C@@]321 (stereo partly specified) | 5.86% | 
16 | COC(=O)C1C(=O)c2c([nH]c(C(=O)OCCSC)c2C)CC1C (stereo unspecified) | -19.7% | 
17 | Cc1ccc2nc(CC(=O)c3ccc4ccccc4c3)c(=O)[nH]c2c1 | 3.17% [at 11.5 µM] | 
18 | COc1ccc(-c2nn3c(-c4ccccc4)nnc3s2)cc1OC |  | 7.94 µM (active)
19 | Cn1c(N)c(C(=O)COC(=O)c2cc(C(F)(F)F)nc3c(C(F)(F)F)cccc23)c(=O)n(C)c1=O | -13.9% | 
20 | CC(=O)O[C@]1(C(C)=O)CC[C@@H]2[C@@H]3C=C(C)C4=CC(=O)CC[C@@]4(C)[C@H]3CC[C@]21C | 35.5% [at 25.7 µM] | 
21 | C=CCn1c(SCC(=O)Nc2nc3ccccc3s2)nnc1-c1ccccc1O |  | 15.8 µM (active)
22 | CC/C=C/C/C=C/C/C=C/CCCCCCCC(=O)OCC | 26% | 
23 | COC(=O)c1ccc(C23CC4(C2)[C@H](CN(Cc2cccnc2)[C@@H]4c2ccccc2)C3c2ccc(Cl)nc2)cc1 (stereo partly specified) | -2.78% | 

Row | Structure (SMILES) | activity, negative = inhibition | Potency
24 | O=C(O)C1CCN(c2ncnc3ccc(-c4ccccc4C(F)(F)F)cc23)CC1 | -10.5% | 
25 | CC1O[C@@H](Oc2c(-c3ccc(O)c(O)c3)oc3cc(O)cc(O)c3c2=O)C(O)C(O)C1O (stereo partly specified) | -4.83% | 
26 | Oc1ccccc1CNCc1ccccc1O | 19.3% [at 11.5 µM] | 
27 | N#Cc1cc2[nH]c(=O)c(=O)[nH]c2cc1[N+](=O)[O-] | -0.943% | 
28 | COC(=O)[C@@]1(Cc2ccc(F)cc2)[C@H]2c3cc(C(=O)N4CCCC4)n(Cc4ccc(OC(F)(F)F)cc4)c3C[C@H]2CN1C(=O)c1ccccc1 | 4.38% | 
29 | CCN1CCCC1CNc1ncnc2c1[nH]c1ccc(F)cc12 (stereo unspecified) | -11.8% | 
30 | CCOc1ccccc1-n1c(SCC(=O)NCc2ccco2)nnc1-c1ccncc1 | -1.62% | 
31 | CC(=O)OCC(=O)[C@@]1(O)CCC2C3CCC4=CC(=O)CC[C@@]4(C)[C@]3(F)C(O)C[C@]21C (stereo partly specified) | -18% | 
32 | COc1ccccc1CNc1cc(-c2ccccc2CN(C)C)ncn1 | 11.9% | 
33 | N[C@H](C(=O)O)c1ccc(C(=O)O)c(O)c1 | -22.7% | 
34 | Oc1ccc(O)c2c(O)cccc12 | -3.49% | 
35 | CCCOC(=O)c1[nH]c2c(c1C)C(=O)CC(c1cc(OC)c(OC)c(OC)c1)C2 (stereo unspecified) |  | 25.1 µM (active)
36 | c1ccc(COc2nsnc2N2CCOCC2)cc1 |  | 25.1 µM (active)
37 | Cc1noc(C)c1-c1nc(Nc2ccccc2)c2ccccc2n1 | -25.9% | 
38 | CCCN1[C@H](C(=O)OC)C[C@@]2(O)[C@@H](O)[C@@H](O)[C@@H](O)C[C@@H]12 | 26.9% | 
39 | COc1ccc2[nH]cc(CCNc3nc(-c4cccc(NS(C)(=O)=O)c4)nc4ccccc34)c2c1 | -30.4% | 
40 | COc1ccc(OC)c(NC(=O)CSc2nc(N)c(-c3ccccc3)c(=O)[nH]2)c1 | -26.5% | 
41 | C#CCCCCCCCCCCCCCCCC(=O)O | 9.99% | 
42 | CC(=O)c1ccc(-n2nnnc2SCC(=O)N2CCN(C(=O)c3ccco3)CC2)cc1 | -14% | 
43 | Cc1noc(C)c1-c1nccc(N2CCOCC2)n1 | -10.5% | 
44 | C/C(=C\C(=O)c1cccnc1)Nc1ccc(C)c(C)c1 | -5.4% | 
45 | COC(=O)[C@@]1(Cc2ccc(OC)cc2)[C@H]2c3cc(C(=O)N4CCCC4)n(Cc4ccc(C(F)(F)F)nc4)c3C[C@H]2CN1C(=O)c1ccccc1 | 2.03% | 
46 | CC(C)(O)CCC(O)[C@@](C)(O)C1CC[C@]2(O)C3=CC(=O)C4CC(O)C(O)C[C@]4(C)C3CC[C@]12C (stereo partly specified) | -0.972% | 
